Measurements from PubChem BioAssay (NCI).
This is part of a sample that, as a whole, favours compounds with a hit. Of some 83,000 tested, about 20% had one in any assay.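 Results are percent growth after 48 hours of single-concentration exposure. 100 means growth as in untreated cells, lower positive values show inhibition; negative values down to -100 show cell death.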 Calls of active or inactive are those of the source. How the source made its calls: active means growth percent below 10; inactive means the rest.

Key:
Test in all cases: NCI-60 one-dose screen, 48 h (100 = growth as untreated, 0 = no growth, -100 = all killed)
Details in all cases: 10 µM
SR leukemia = test system: SR leukemia
RPMI-8226 leukemia = test system: RPMI-8226 leukemia
OVCAR-8 ovarian = test system: OVCAR-8 ovarian
OVCAR-5 ovarian = test system: OVCAR-5 ovarian
OVCAR-4 ovarian = test system: OVCAR-4 ovarian
SK-OV-3 ovarian = test system: SK-OV-3 ovarian
IGROV1 ovarian = test system: IGROV1 ovarian
OVCAR-3 ovarian = test system: OVCAR-3 ovarian
HS 578T breast = test system: HS 578T breast
NCI/ADR-RES ovarian = test system: NCI/ADR-RES ovarian

Measured: growth

Cc1nc2n(c(=O)c1CCN1CCC(c3noc4cc(F)ccc34)CC1)CCC[C@@H]2O
inactive: SR leukemia 93.8% | RPMI-8226 leukemia 111% | OVCAR-8 ovarian 97.5% | OVCAR-5 ovarian 88.6% | OVCAR-4 ovarian 105% | SK-OV-3 ovarian 103% | IGROV1 ovarian 105% | OVCAR-3 ovarian 106% | HS 578T breast 100% | NCI/ADR-RES ovarian 97.2%

COc1cc2cc(Oc3ccc(NC(=O)c4ccccc4)cc3)c(C)nc2cc1OC
inactive: SR leukemia 70.2% | RPMI-8226 leukemia 96.8% | OVCAR-8 ovarian 22.7% | OVCAR-5 ovarian 112% | OVCAR-4 ovarian 78.9% | SK-OV-3 ovarian 73.4% | IGROV1 ovarian 91.5% | OVCAR-3 ovarian 83.4% | HS 578T breast 57.1% | NCI/ADR-RES ovarian 81.3%

NNC(=O)Oc1c(Cl)cc(Cl)cc1[N+](=O)[O-]
inactive: SR leukemia 87.5% | RPMI-8226 leukemia 105% | OVCAR-8 ovarian 109% | OVCAR-5 ovarian 104% | OVCAR-4 ovarian 113% | SK-OV-3 ovarian 102% | IGROV1 ovarian 101% | OVCAR-3 ovarian 107% | HS 578T breast 104% | NCI/ADR-RES ovarian 101%

COc1cc(C(=O)/C=C/c2c[nH]c3ccccc23)cc(OC)c1OC
active: OVCAR-3 ovarian -8.84% | NCI/ADR-RES ovarian 9.93%
inactive: SR leukemia 14.3% | RPMI-8226 leukemia 10.3% | OVCAR-8 ovarian 15.9% | OVCAR-5 ovarian 55.7% | OVCAR-4 ovarian 49.4% | SK-OV-3 ovarian 17.7% | IGROV1 ovarian 27.7% | HS 578T breast 49.9%

Nc1ccc(CC[C@H]2CCC/C=C/[C@@H]3C[C@H](O)C[C@H]3[C@H](O)/C=C/C(=O)O2)cc1
active: SR leukemia 1.1% | RPMI-8226 leukemia -4.05% | OVCAR-8 ovarian 2.58% | OVCAR-3 ovarian -13.4% | NCI/ADR-RES ovarian -0.671%
inactive: OVCAR-5 ovarian 11.4% | OVCAR-4 ovarian 11.3% | SK-OV-3 ovarian 26.6% | IGROV1 ovarian 12% | HS 578T breast 39.6%

Cc1nn(-c2ccc(-c3ccc(OC(F)(F)F)cc3)cc2)c2nc(Cc3ccccc3)nc(N)c12
active: OVCAR-4 ovarian 4.27%
inactive: SR leukemia 41.8% | RPMI-8226 leukemia 92.1% | OVCAR-8 ovarian 33% | OVCAR-5 ovarian 57.6% | SK-OV-3 ovarian 56.9% | IGROV1 ovarian 47.3% | OVCAR-3 ovarian 46.5% | HS 578T breast 55.5% | NCI/ADR-RES ovarian 40.5%

O=S(=O)(Oc1ccc(-c2ccc3sccc3c2)cc1)c1ccc(F)cc1
inactive: SR leukemia 86.3% | RPMI-8226 leukemia 96.4% | OVCAR-8 ovarian 106% | OVCAR-5 ovarian 102% | OVCAR-4 ovarian 100% | SK-OV-3 ovarian 107% | IGROV1 ovarian 104% | OVCAR-3 ovarian 110% | HS 578T breast 112% | NCI/ADR-RES ovarian 95.8%

CCOC(=O)c1cc(C(=O)c2ccc(Cl)cc2)n2ccc(-c3cc[n+](CC(=O)c4ccc(OC)cc4)cc3)cc12
inactive: RPMI-8226 leukemia 23.4% | OVCAR-8 ovarian 76.7% | OVCAR-5 ovarian 112% | OVCAR-4 ovarian 29.7% | SK-OV-3 ovarian 91.1% | IGROV1 ovarian 93.2% | OVCAR-3 ovarian 37.4% | HS 578T breast 83.2% | NCI/ADR-RES ovarian 88.8%
active: SR leukemia -27.2%

CC(=O)[C@@]12O[C@](C)(c3ccccc3)O[C@@H]1CC1C3CCC4=CC(=O)CC[C@]4(C)C3CC[C@@]12C (stereo not given in full)
inactive: SR leukemia 32.1% | RPMI-8226 leukemia 47.6% | OVCAR-8 ovarian 82.4% | OVCAR-5 ovarian 88.5% | OVCAR-4 ovarian 44% | SK-OV-3 ovarian 99.7% | IGROV1 ovarian 70.7% | OVCAR-3 ovarian 54.3% | HS 578T breast 86.2% | NCI/ADR-RES ovarian 60.4%

N#Cc1c(N)nc(-c2cc(F)cc(C(F)(F)F)c2)nc1-c1ccccc1F
active: OVCAR-4 ovarian 5.1%
inactive: SR leukemia 23.6% | RPMI-8226 leukemia 70.9% | OVCAR-8 ovarian 35.8% | OVCAR-5 ovarian 61.1% | SK-OV-3 ovarian 46.6% | IGROV1 ovarian 38.6% | OVCAR-3 ovarian 37.5% | HS 578T breast 18.4% | NCI/ADR-RES ovarian 49.3%

CCN(CC)c1ccc(/C=C2\SC(=O)C(Nc3nnc(-c4cccnc4SCc4ccccc4)o3)C2=O)cc1 (stereo not given)
active: OVCAR-3 ovarian -13.5% | NCI/ADR-RES ovarian -9.88%
inactive: SR leukemia 11.8% | RPMI-8226 leukemia 23.4% | OVCAR-8 ovarian 24.2% | OVCAR-5 ovarian 41.4% | OVCAR-4 ovarian 38.6% | SK-OV-3 ovarian 15.6% | IGROV1 ovarian 56.5% | HS 578T breast 26.6%

COc1ccc(-c2n[nH]nc2-c2cc(OC)c(OC)c(OC)c2)cc1
active: SR leukemia 7.33% | RPMI-8226 leukemia 4.71% | IGROV1 ovarian 4.66% | OVCAR-3 ovarian -33.3% | NCI/ADR-RES ovarian -28.8%
inactive: OVCAR-8 ovarian 21.8% | OVCAR-5 ovarian 43.3% | OVCAR-4 ovarian 35.4% | SK-OV-3 ovarian 48.6% | HS 578T breast 12.2%

COc1cc(NC(=O)Nc2cnc(Nc3ccc(N4CCOCC4)cc3)nc2Oc2cccc(OC)c2)cc(OC)c1
inactive: SR leukemia 46.1% | RPMI-8226 leukemia 53.3% | OVCAR-5 ovarian 96.5% | OVCAR-4 ovarian 13.7% | SK-OV-3 ovarian 42.2% | IGROV1 ovarian 43.4% | OVCAR-3 ovarian 41.7% | HS 578T breast 23.2% | NCI/ADR-RES ovarian 61%
active: OVCAR-8 ovarian -10.8%

Nc1nc(Cl)nc2c1ncn2C1O[C@H](CO)[C@@H](O)[C@@H]1F (stereo not given in full)
inactive: RPMI-8226 leukemia 105% | OVCAR-8 ovarian 27.1% | OVCAR-5 ovarian 47.4% | OVCAR-4 ovarian 80.2% | SK-OV-3 ovarian 34.5% | IGROV1 ovarian 53% | OVCAR-3 ovarian 60.7% | HS 578T breast 82.5% | NCI/ADR-RES ovarian 16.6%
active: SR leukemia 7.7%

COc1cc(/C=C2\CCCC3=C2NC(N)=NC3c2cc(OC)c(OC)c(OC)c2)cc(OC)c1OC (stereo not given)
inactive: OVCAR-4 ovarian 27% | HS 578T breast 37%
active: SR leukemia 1.07% | RPMI-8226 leukemia -15.4% | OVCAR-8 ovarian -35.8% | OVCAR-5 ovarian 6.85% | SK-OV-3 ovarian 7.16% | IGROV1 ovarian -19.4% | OVCAR-3 ovarian -17.7% | NCI/ADR-RES ovarian 3.96%

c1ccc(CSc2ncccc2-c2nnc(SCCN3CCOCC3)o2)cc1
inactive: SR leukemia 104% | RPMI-8226 leukemia 104% | OVCAR-8 ovarian 109% | OVCAR-5 ovarian 119% | OVCAR-4 ovarian 106% | SK-OV-3 ovarian 109% | IGROV1 ovarian 98.3% | OVCAR-3 ovarian 120% | HS 578T breast 133% | NCI/ADR-RES ovarian 107%

COc1cc(C2C(C#N)=C(N)Oc3cc(O)ccc32)cc(OC)c1OC (stereo not given)
inactive: SR leukemia 11.4% | RPMI-8226 leukemia 15.5% | OVCAR-8 ovarian 34.4% | OVCAR-5 ovarian 35.5% | OVCAR-4 ovarian 49.7% | SK-OV-3 ovarian 44.2% | IGROV1 ovarian 34.9% | HS 578T breast 20% | NCI/ADR-RES ovarian 38.4%
active: OVCAR-3 ovarian -38.2%

Cc1cc(CSc2ccccc2C(=O)N2CC=C(c3ccccc3)CC2)on1
inactive: SR leukemia 85.3% | RPMI-8226 leukemia 84.9% | OVCAR-8 ovarian 111% | OVCAR-5 ovarian 87.3% | OVCAR-4 ovarian 89.2% | SK-OV-3 ovarian 107% | IGROV1 ovarian 92.2% | OVCAR-3 ovarian 107% | HS 578T breast 100% | NCI/ADR-RES ovarian 90.7%

Cc1ccc(NCCN(C)CC(C)O)c2c(=O)c3ccc(Cl)cc3sc12 (stereo not given)
inactive: OVCAR-8 ovarian 58.1% | OVCAR-5 ovarian 77.9% | OVCAR-4 ovarian 67.9% | SK-OV-3 ovarian 91.6% | IGROV1 ovarian 39.8% | OVCAR-3 ovarian 73.3% | HS 578T breast 58.6% | NCI/ADR-RES ovarian 57.8%
active: SR leukemia -28.9% | RPMI-8226 leukemia -8.72%

CC(=O)OC/C=C(/C)C[P+](c1ccccc1)(c1ccccc1)c1ccccc1
inactive: SR leukemia 64.9% | OVCAR-8 ovarian 35% | OVCAR-5 ovarian 81.4% | OVCAR-4 ovarian 85.8% | SK-OV-3 ovarian 94.7% | IGROV1 ovarian 83.5% | OVCAR-3 ovarian 62.9% | HS 578T breast 87.9% | NCI/ADR-RES ovarian 90.3%
active: RPMI-8226 leukemia 0.0221%

CCOC(=O)c1cc(C(=O)c2cc(OC)c(OC)c(OC)c2)n2c1ccc1c3cccnc3ccc12
inactive: SR leukemia 17.5% | RPMI-8226 leukemia 61.8% | OVCAR-8 ovarian 56.2% | OVCAR-5 ovarian 91.9% | OVCAR-4 ovarian 89.7% | SK-OV-3 ovarian 78.1% | IGROV1 ovarian 67.8% | OVCAR-3 ovarian 61.5% | HS 578T breast 72.8% | NCI/ADR-RES ovarian 33.9%

CC[N+](CC)=c1ccc2nc3c(cc(NCc4ccccc4)c4ccccc43)oc-2c1
active: SR leukemia -9.48% | RPMI-8226 leukemia -21.1% | OVCAR-8 ovarian -27.2% | OVCAR-5 ovarian -91.4% | OVCAR-4 ovarian -93.1% | SK-OV-3 ovarian -8.74% | IGROV1 ovarian -94.5% | OVCAR-3 ovarian -54.9% | HS 578T breast -20.4% | NCI/ADR-RES ovarian -7.86%

COc1ccc(-c2csc(NC(=O)c3ccc(Cc4n[nH]c(=O)c5cccnc45)cc3)n2)cc1
inactive: SR leukemia 118% | RPMI-8226 leukemia 82.6% | OVCAR-8 ovarian 93.8% | OVCAR-5 ovarian 95% | OVCAR-4 ovarian 94.5% | SK-OV-3 ovarian 95.1% | IGROV1 ovarian 75.4% | OVCAR-3 ovarian 103% | HS 578T breast 99.1% | NCI/ADR-RES ovarian 94.1%

Cc1ccc2nc(Cl)c(-c3nc4ccccc4o3)cc2c1
inactive: SR leukemia 88.6% | RPMI-8226 leukemia 97.8% | OVCAR-8 ovarian 99.4% | OVCAR-5 ovarian 97.8% | OVCAR-4 ovarian 99.3% | SK-OV-3 ovarian 104% | IGROV1 ovarian 79.2% | OVCAR-3 ovarian 98.3% | HS 578T breast 98.6% | NCI/ADR-RES ovarian 89.4%

Cc1ccc(NCCN(C)CC(C)O)c2c(=O)c3ccccc3sc12 (stereo not given)
active: SR leukemia 2.49%
inactive: RPMI-8226 leukemia 19% | OVCAR-8 ovarian 33.9% | OVCAR-5 ovarian 61.8% | OVCAR-4 ovarian 59.9% | SK-OV-3 ovarian 54.9% | IGROV1 ovarian 38.4% | OVCAR-3 ovarian 66.7% | HS 578T breast 55.2% | NCI/ADR-RES ovarian 44.7%

COc1cccc(C2C(C#N)=C(N)Oc3cc(N)ccc32)c1 (stereo not given)
active: OVCAR-3 ovarian -26.5% | NCI/ADR-RES ovarian -7.69%
inactive: SR leukemia 14.4% | RPMI-8226 leukemia 19.6% | OVCAR-8 ovarian 30.7% | OVCAR-5 ovarian 40.6% | OVCAR-4 ovarian 43.8% | SK-OV-3 ovarian 48.9% | IGROV1 ovarian 32.4% | HS 578T breast 22.1%
